Experimental findings from PubChem BioAssay (Tox21) are described below.

Assay [1] concerns the target Peroxisome proliferator-activated receptor delta (Homo sapiens) (UniProt Q03181). As to the kind of experiment: qHTS assay to identify small molecule agonists of the peroxisome proliferator-activated receptor delta (PPARd) signaling pathway (AID 743212; calls by dose curve; further: on the % scale 0 is the no-effect control and ±100 the full control effect). The method in brief:
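A PPARd-bla HEK293H line with beta-lactamase under an Upstream Activator Sequence is treated with compounds at 37 C. Substrate loading for 2 h at room temperature precedes the fluorescence measurement.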
On the technique in general: In qHTS, concentration-response curves come from the screen itself.

A short description of assay [2]: qHTS assay to identify small molecule antagonists of the peroxisome proliferator-activated receptor delta (PPARd) signaling pathway - cell viability counter screen (AID 743213). Further: on the % scale 0 is the no-effect control and ±100 the full control effect; nearly all actives have a fitted effect of over 50% in size. The method in brief: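 PPARd-bla HEK293H cells (3000/well) got compound plus 300 nM L165041 agonist for 17 h at 37 C. Viability in the same wells came from CellTiter-Glo luminescence after 30 min at room temperature.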

A short description of assay [3]: qHTS assay to identify small molecule agonists of the farnesoid-X-receptor (FXR) signaling pathway - cell viability counter screen (AID 743218). Further: on the % scale 0 is the no-effect control and ±100 the full control effect; nearly all actives have a fitted effect of over 45% in size. An outline of the steps:
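HEK 293T FXR-bla cells; 5 h pre-incubation, 16 h compound exposure at 37 C; LiveBLAzer substrate 2 h RT, then CellTiter-Glo 30 min RT, luminescence.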

Assay [4] concerns the target Bile acid receptor (Homo sapiens) (UniProt Q96RI1). As to the kind of experiment: qHTS assay to identify small molecule agonists of the farnesoid-X-receptor (FXR) signaling pathway (AID 743220; active means well fitted activation curve with a large enough effect in the signal ratio in the repeat runs, not every such curve was filed as active; the % refers to the signal ratio; further: on the % scale 0 is the no-effect control and ±100 the full control effect). An outline of the steps:
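Beta-lactamase reporter under UAS control in GeneBLAzer FXR HEK 293T cells (5000/well) measured with LiveBLAzer FRET substrate after 2 h at room temperature. Compound exposure lasted 16 h at 37C.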

Assay [5] is described as follows: qHTS assay to identify small molecule antagonists of the farnesoid-X-receptor (FXR) signaling pathway - cell viability counter screen (AID 743221; active means well fitted cell-killing curve with a large enough effect in the repeat runs, not every such curve was filed as active; further: on the % scale 0 is the no-effect control and ±100 the full control effect; nearly all actives have a fitted effect of over 50% in size). An outline of the steps: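 Cytotoxicity is taken from ATP luminescence (CellTiter-Glo, 30 min, room temperature) in FXR-bla HEK 293T cells previously incubated 16 h at 37 C with compound and chenodeoxycholic acid at 50 uM final.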

In assay [6] the target is Vitamin D3 receptor (Homo sapiens) (UniProt P11473). Briefly: qHTS assay to identify small molecule agonists of the vitamin D receptor (VDR) signaling pathway (AID 743222; calls by dose curve; further: on the % scale 0 is the no-effect control and ±100 the full control effect). An outline of the steps:
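VDR-bla cells, 2,000/well; 4 h preincubation 37C; cpd (DMSO) 16 h; LiveBLAzer B/G substrate 2 h RT; fluorescence intensity read.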

The target is the same in assay [7]. Briefly: qHTS assay to identify small molecule antagonists of the vitamin D receptor (VDR) signaling pathway (AID 743223; active means well fitted inhibition curve with a large enough effect in the signal ratio in the repeat runs, not every such curve was filed as active; the % refers to the signal ratio; further: on the % scale 0 is the no-effect control and ±100 the full control effect). The method in brief:
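Quantitative HTS in VDR-bla reporter cells stimulated with 1alpha,25-dihydroxyvitamin D3, 3 nM final. Compound exposure 16 h, 37C, 5% CO2. Read-out: beta-lactamase FRET substrate fluorescence, 2 h RT.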

A short description of assay [8]: qHTS assay to identify small molecule agonists of the vitamin D receptor (VDR) signaling pathway - cell viability counter screen (AID 743224). Further: series mostly up to about 63 µM; on the % scale 0 is the no-effect control and ±100 the full control effect; nearly all actives have a fitted effect of over 50% in size. An outline of the steps:
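Luminescence from CellTiter-Glo, read after 30 min at room temperature, reports viability of VDR-bla cells treated with compounds for 16 h at 37C in the wells used for the beta-lactamase FRET read.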

Assay [9] in a line: qHTS assay to identify small molecule antagonists of the vitamin D receptor (VDR) signaling pathway - cell viability counter screen (AID 743225). Further: on the % scale 0 is the no-effect control and ±100 the full control effect; nearly all actives have a fitted effect of over 50% in size. The method in brief:
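Same-well multiplex: following 16 h treatment of HEK 293T cells carrying a UAS-driven beta-lactamase reporter with compound and agonist (3 nM final), and a 2 h FRET substrate step, CellTiter-Glo was added and luminescence read after 30 min.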

The nature of assay [10]: qHTS assay to identify small molecule agonists of the NFkB signaling pathway - cell viability counter screen (AID 1159515; calls by dose curve; further: series mostly up to about 61 µM; on the % scale 0 is the no-effect control and ±100 the full control effect; nearly all actives have a fitted effect of over 55% in size). An outline of the steps: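 Luminescence from CellTiter-Glo (30 min, room temperature) gives viability, measured in the same wells as the beta-lactamase reporter read. Cells were NFkB-bla ME-180, 2,000 per well, treated 5 hr with compounds.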
Assay [11] in a line: qHTS assay to identify small molecule agonists of the endoplasmic reticulum stress response signaling pathway (AID 1159516; active means well fitted activation curve with a large enough effect in the signal ratio in the repeat runs, not every such curve was filed as active; the % refers to the signal ratio; further: on the % scale 0 is the no-effect control and ±100 the full control effect). The method in brief: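 Read-out is beta-lactamase cleavage of a FRET substrate (405 nm excitation; 460 and 530 nm emissions) in ESRE-bla HeLa cells after a 5 hr compound exposure at 37 C. Substrate incubation ran 2 hr at room temperature.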
Assay [12] is described as follows: qHTS assay to identify small molecule agonists of the endoplasmic reticulum stress response signaling pathway - cell viability counter screen (AID 1159517; calls by dose curve). An outline of the steps:
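CellTiter-Glo was added to wells already read for beta-lactamase FRET, and luminescence was recorded 30 min later. Cells: ESRE-bla HeLa, 1,500 per well, compound exposure 5 hr at 37 C.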

Assay [13] can be described thus: qHTS assay to identify small molecule antagonists of the retinoid-related orphan receptor gamma (ROR-gamma) signaling pathway - cell viability counter screen (AID 1159520). The method in brief: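 Tet-on ROR gamma CHO cells (1,000/well) were plated 4 hr, given compounds in DMSO for 2 hr at 37 C, then induced with 1 uM final doxycycline for 16 hr. Viability was read as ATP by CellTiter-Glo luminescence after 30 min.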

The target in assay [14] is Nuclear receptor ROR-gamma (Homo sapiens) (UniProt P51449). Briefly: qHTS assay to identify small molecule antagonists of the retinoid-related orphan receptor gamma (ROR-gamma) signaling pathway (AID 1159521; further: nearly all actives have a fitted effect of over 50% in size; further: potency means the concentration at half of the fitted maximal effect). The method in brief: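 Inducible-expression reporter assay: doxycycline (1 uM final) switched on RORγ in CHO cells bearing a ROR response element-luciferase construct, with test compounds present from 2 h beforehand. Decreased luminescence after 16 h defined antagonist activity.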

Assay [15] can be described thus: qHTS assay to identify small molecule agonists of the AP-1 signaling pathway - cell viability counter screen (AID 1159525; calls by dose curve; further: nearly all actives have a fitted effect of over 55% in size). The method in brief:
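ME-180 AP-1-bla, 2500 cells/well, Opti-MEM + 0.5% dialyzed FBS; overnight 37 °C; cpd 15-pt titration, 5 h 37 °C; CellTiter-Glo 30 min RT; luminescence read; normalised to TOAB and DMSO controls.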

Assay [16] has as its target Retinoic acid receptor RXR-alpha (Homo sapiens) (UniProt P19793). As to the kind of experiment: qHTS assay to identify small molecule agonists of the RXR signaling pathway (AID 1159527; calls by dose curve; further: nearly all actives have a fitted effect of over 35% in size; further: potency means the concentration at half of the fitted maximal effect). The method in brief: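 Compounds in DMSO were added to RXR-alpha-UAS-bla HEK 293T cells kept in 2% charcoal-stripped serum, and incubated 16 hr at 37 C with 5% CO2. Reporter signal came from a 2 hr B/G FRET substrate step.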

The target in assay [17] is Peroxisome proliferator-activated receptor delta (Homo sapiens) (UniProt Q03181). As to the kind of experiment: qHTS assay to identify small molecule antagonists of the peroxisome proliferator-activated receptor delta (PPARd) signaling pathway (AID 743215; active means well fitted inhibition curve with a large enough effect in the signal ratio in the repeat runs, not every such curve was filed as active; the % refers to the signal ratio). The method in brief: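 Read-out is beta-lactamase FRET fluorescence, measured 2 h after substrate addition at room temperature. Beforehand, UAS-bla HEK293H cells carrying the PPARd reporter were exposed to compounds with L165041 at 300 nM final for 17 h at 37 C.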
Peroxisome proliferator-activated receptor delta (Homo sapiens), sequence (Q03181 whole entry, looked up): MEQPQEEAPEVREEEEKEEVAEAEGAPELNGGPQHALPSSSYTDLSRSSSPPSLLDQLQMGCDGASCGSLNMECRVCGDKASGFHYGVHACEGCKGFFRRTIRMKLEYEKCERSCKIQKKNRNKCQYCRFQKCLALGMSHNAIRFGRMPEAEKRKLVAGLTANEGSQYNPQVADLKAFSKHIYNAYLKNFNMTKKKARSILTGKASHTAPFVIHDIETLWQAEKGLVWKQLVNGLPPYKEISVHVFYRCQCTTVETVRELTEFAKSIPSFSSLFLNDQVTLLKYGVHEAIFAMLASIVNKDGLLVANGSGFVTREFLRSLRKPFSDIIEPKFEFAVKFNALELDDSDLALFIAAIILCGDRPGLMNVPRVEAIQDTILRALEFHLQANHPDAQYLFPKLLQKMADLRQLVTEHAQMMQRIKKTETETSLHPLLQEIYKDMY

In assay [18] the target is Bile acid receptor (Homo sapiens) (UniProt Q96RI1). As to the kind of experiment: qHTS assay to identify small molecule antagonists of the farnesoid-X-receptor (FXR) signaling pathway (AID 743217; active means well fitted inhibition curve with a large enough effect in the signal ratio in the repeat runs, not every such curve was filed as active; the % refers to the signal ratio; further: on the % scale 0 is the no-effect control and ±100 the full control effect). The method in brief: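 HEK 293T FXR-UAS-bla, 5000 cells/well; compound + CDCA 50 uM final; 16 h, 37 °C; B/G FRET substrate 2 h RT; fluorescence.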
Bile acid receptor (Homo sapiens), sequence (Q96RI1 whole entry, looked up): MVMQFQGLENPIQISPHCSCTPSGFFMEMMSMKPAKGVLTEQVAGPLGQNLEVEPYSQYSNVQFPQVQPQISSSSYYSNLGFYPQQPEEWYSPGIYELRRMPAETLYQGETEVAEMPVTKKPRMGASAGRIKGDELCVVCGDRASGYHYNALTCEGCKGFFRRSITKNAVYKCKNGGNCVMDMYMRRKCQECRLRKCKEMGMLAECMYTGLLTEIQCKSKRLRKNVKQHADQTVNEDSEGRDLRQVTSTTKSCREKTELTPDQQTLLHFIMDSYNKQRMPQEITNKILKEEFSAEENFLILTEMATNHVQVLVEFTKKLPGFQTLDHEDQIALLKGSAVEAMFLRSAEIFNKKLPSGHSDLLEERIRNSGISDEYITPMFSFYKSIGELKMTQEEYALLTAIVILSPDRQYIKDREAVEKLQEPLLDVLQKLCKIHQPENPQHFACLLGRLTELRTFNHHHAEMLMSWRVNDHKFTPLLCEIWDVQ
Assay [19] in a line: qHTS assay to identify small molecule agonists of the peroxisome proliferator-activated receptor delta (PPARd) signaling pathway - cell viability counter screen (AID 743211). Further: on the % scale 0 is the no-effect control and ±100 the full control effect; nearly all actives have a fitted effect of over 55% in size. The method in brief: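 Tox21 library compounds, delivered in DMSO, were incubated 17 h with PPARd-bla HEK293H cells; cytotoxicity was taken from CellTiter-Glo luminescence read 30 min after reagent addition.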

A short description of assay [20]: qHTS assay to identify small molecule agonists of the AP-1 signaling pathway (AID 1159526; calls by dose curve; further: on the % scale 0 is the no-effect control and ±100 the full control effect).

Inconclusive results are not listed. Unmarked numbers belong to inactive results. Activity calls are given as the source filed them. Unless noted, the call rests on the fitted dose curve; in most records, active means well fitted curve in the direction sought with a large enough effect in the repeat runs; inconclusive means weak or mixed curves; inactive means no such curve, though single readings can be large; an effect the other way counts as inactive or inconclusive.

Retinoic acid receptor RXR-alpha (Homo sapiens), sequence (P19793 whole entry, looked up): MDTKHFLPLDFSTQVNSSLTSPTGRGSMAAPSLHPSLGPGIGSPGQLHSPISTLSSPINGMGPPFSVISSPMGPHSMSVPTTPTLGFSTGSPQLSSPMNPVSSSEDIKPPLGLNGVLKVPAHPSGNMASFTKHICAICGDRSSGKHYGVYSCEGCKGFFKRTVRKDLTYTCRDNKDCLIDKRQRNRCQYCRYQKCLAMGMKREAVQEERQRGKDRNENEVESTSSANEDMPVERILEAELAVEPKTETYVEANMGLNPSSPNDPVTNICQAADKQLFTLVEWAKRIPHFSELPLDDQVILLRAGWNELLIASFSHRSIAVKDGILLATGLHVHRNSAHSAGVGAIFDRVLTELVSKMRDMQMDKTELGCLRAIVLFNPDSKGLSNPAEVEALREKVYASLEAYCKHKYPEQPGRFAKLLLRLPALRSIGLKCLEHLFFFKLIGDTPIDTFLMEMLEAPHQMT
Vitamin D3 receptor (Homo sapiens), sequence (P11473 whole entry, looked up): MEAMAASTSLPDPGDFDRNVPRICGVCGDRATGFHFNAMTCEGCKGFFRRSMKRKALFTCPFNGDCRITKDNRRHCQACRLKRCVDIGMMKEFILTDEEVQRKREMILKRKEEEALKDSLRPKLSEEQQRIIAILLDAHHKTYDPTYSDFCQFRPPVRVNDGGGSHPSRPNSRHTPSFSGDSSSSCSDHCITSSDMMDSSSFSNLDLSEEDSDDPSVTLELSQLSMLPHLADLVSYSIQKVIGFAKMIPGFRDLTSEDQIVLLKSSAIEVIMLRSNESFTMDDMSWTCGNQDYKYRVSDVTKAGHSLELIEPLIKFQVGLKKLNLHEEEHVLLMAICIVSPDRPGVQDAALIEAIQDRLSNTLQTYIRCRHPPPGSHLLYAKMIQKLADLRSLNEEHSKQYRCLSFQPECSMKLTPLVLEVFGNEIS

For the molecule `CC(=O)SCc1ccco1`, the outcome in assay [1], in assay [4], in assay [6] and in assay [12] was inactive. Also, the Potency result in assay [2], in assay [3], in assay [5], in [7], in [8] and in [9] was “inactive” each time. In addition, the Potency entry in [10], in [11], in assay [13], in [14], in [15] and in assay [16] was “inactive” in each case.
Regarding `CCCCc1cc2ccccc2c(OCCN(C)C)n1`, the result in [1], in assay [17], in assay [18], in [4], in [6] and in [12] was inactive. Also, the Potency result in assay [2], in [3], in assay [5], in [7], in assay [8] and in assay [9] was “inactive” each time. Besides, the Potency result in assay [10], in [11], in [13], in assay [14], in assay [15] and in assay [16] was “inactive” throughout.
Take `C=Cc1c(C)c2cc3[nH]c(cc4nc(cc5nc(cc1[nH]2)C(C)=C5CCC(=O)O)C(CCC(=O)O)=C4C)c(C)c3C=C`: the molecule was called inactive in [1], in [6] and in assay [12]. Further, the Potency result in assay [2], in assay [3], in assay [10], in assay [11], in assay [13] and in assay [15] was “inactive” in each case. Also, the Potency entry in [16] was “inactive”. The Potency in assay [14] is 26.6 µM (active).
On to `CCCCCCCCCCCCCCCCCBr`, for which the Potency result in assay [19], in assay [2], in assay [3], in [5], in assay [7] and in assay [8] was “inactive” throughout. Besides, the Potency result in assay [9], in assay [10] and in assay [11] was “inactive” in each case. Also, the molecule was classed as inactive in assay [18], in assay [4], in [6] and in assay [12]. Besides, the activity, negative = cytotoxicity in [13] was 2.1% [at 19 µM]. For the same molecule, in assay [14], the activity change, negative = inhibition is 24.8% [at 19 µM]. For the same molecule, the viability change, negative = cytotoxic in [15] is 0.953% [at 15.8 µM]. For the same molecule, in assay [16], the activation was -0.344% [at 15.8 µM].
Consider `CCCCCCCCC(CO)CCCCCC` (stereo not given), for which the Potency entry in assay [19], in assay [2], in assay [3], in assay [5], in assay [7] and in [8] was “inactive” throughout. In addition, the Potency result in [9], in [10], in [11], in assay [13], in [14] and in assay [20] was “inactive” throughout. Besides, in assay [16], the Potency entry is “inactive”. Further, the result in [18], in assay [4], in [6] and in assay [12] was inactive.
On to `O=C(O)[C@@H]1[C@H]2C[C@H]3c4[nH]c5ccccc5c4CCN3C[C@@H]2CC[C@@H]1O`, for which the Potency entry in assay [19], in assay [2], in [3], in assay [5], in [8] and in assay [9] was “inactive” throughout. For the same molecule, the Potency result in assay [10], in assay [11], in [13], in assay [14], in assay [15] and in assay [16] was “inactive” throughout. The result in assay [1], in [18], in assay [4], in assay [6] and in [12] was inactive.
As to `Oc1ccc(O)c2c(O)cccc12`, the Potency result in assay [19], in assay [3], in assay [5], in [8], in assay [9] and in assay [10] was “inactive” throughout. The Potency result in assay [11], in assay [13], in assay [14], in [15] and in [16] was “inactive” throughout. Moreover, the molecule was called inactive in assay [1], in [17], in [6] and in assay [12].
As for `CC(=O)[C@@]1(O)CC[C@H]2[C@@H]3C[C@H](C)C4=CC(=O)CC[C@]4(C)[C@H]3CC[C@@]21C`, the Potency entry in assay [19], in [2], in assay [3], in assay [5], in [9] and in assay [10] was “inactive” each time. Further, the Potency result in [11], in [13], in assay [14], in [15] and in assay [16] was “inactive” in each case. The molecule was classed as inactive in [1], in assay [6] and in assay [12].
Take `CC(C)c1ccccc1C(C)C`: the Potency result in assay [19], in assay [2], in assay [3], in assay [5], in assay [7] and in assay [8] was “inactive” in each case. Further, the Potency result in assay [9], in [10], in assay [11], in assay [13], in [14] and in assay [15] was “inactive” in each case. For the same molecule, the Potency entry in assay [16] is “inactive”. Further, the molecule was classed as inactive in assay [1], in assay [6] and in [12].
In the case of `CN1CCC[C@@H]1c1cccnc1`, the Potency result in assay [19], in assay [2], in assay [3], in assay [5], in [7] and in assay [8] was “inactive” in each case. Moreover, the Potency entry in assay [10], in [11], in assay [13], in [14], in [15] and in assay [16] was “inactive” throughout. Further, the call in assay [6] and in assay [12] was inactive.
Turning to `O=C(O)C1CCC(C(=O)O)CC1` (stereo not given), the Potency result in [19], in assay [2], in assay [3], in assay [7], in assay [8] and in assay [9] was “inactive” throughout. Besides, the Potency result in assay [10], in [11], in assay [13], in [14] and in [15] was “inactive” in each case. Further, the result in assay [4], in assay [6] and in [12] was inactive. The Potency in assay [16] is 5.48 µM (active).
